In PubChem BioAssay AID1159580 (chemical genetic matrix, 2015):
The campaign covered roughly 5,500 compounds. About 2,000 (36%) were called active. About 18% were inconclusive and are not listed. No stated cut-off is given here; in the data, active means normalized growth mostly below about 0.91 (no sharp cut-off); inconclusive means no clear call, values can overlap the other calls; inactive means mostly above about 0.92. Some of the results follow.

Experiment: chemical genetic growth profiling, strain panel (AID 1159580);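 further: tested at 20 µM; growth read once vehicle control cultures reached saturation at 30 °C; 1 = growth at the plate median or of vehicle wells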
Settings: growth OD

Measured: normalized growth

COc1ccc(NS(=O)(=O)c2ccc(N)cc2)nn1
inactive: S. cerevisiae deletion strains, locus YKL009W, strain mrt4, stronger effect = lower value 1 | S. cerevisiae deletion strains, locus YKL068W, stronger effect = lower value 0.997 | S. cerevisiae deletion strains, locus YKL085W, strain MDH1 (second series), stronger effect = lower value 0.999 | S. cerevisiae deletion strains, locus YKL085W, strain MDH1, stronger effect = lower value 0.999 | S. cerevisiae deletion strains, locus YKL160W, strain elf1, stronger effect = lower value 0.984 | S. cerevisiae deletion strains, locus YKL190W, strain CNB1, stronger effect = lower value 1.02 | S. cerevisiae deletion strains, locus YKR001C, strain vps1, stronger effect = lower value 0.985 | S. cerevisiae deletion strains, locus YKR026C, strain gcn3, stronger effect = lower value 1.01 | S. cerevisiae deletion strains, locus YKR091W, strain srl3, stronger effect = lower value 0.993 | S. cerevisiae deletion strains, locus YLL001W, strain dnm1, stronger effect = lower value 0.967 | S. cerevisiae deletion strains, locus YLL026W, stronger effect = lower value 0.997 | S. cerevisiae deletion strains, locus YLL041C, strain sdh2, stronger effect = lower value 0.993 | S. cerevisiae deletion strains, locus YLR027C, strain aat2, stronger effect = lower value 1 | S. cerevisiae deletion strains, locus YLR039C, strain RIC1, stronger effect = lower value 1.01 | S. cerevisiae deletion strains, locus YLR058C, strain SHM2, stronger effect = lower value 1.03 | S. cerevisiae deletion strains, locus YLR102C, strain apc9, stronger effect = lower value 0.986 | S. cerevisiae deletion strains, locus YLR113W, strain HOG1, stronger effect = lower value 1.01 | S. cerevisiae deletion strains, locus YLR221C, strain rsa3, stronger effect = lower value 0.989 | S. cerevisiae deletion strains, locus YLR258W, strain gsy2, stronger effect = lower value 0.971 | S. cerevisiae deletion strains, locus YLR262C, strain YPT6 (second series), stronger effect = lower value 1.02 | S. cerevisiae deletion strains, locus YLR262C, strain YPT6, stronger effect = lower value 1.06 | S. cerevisiae deletion strains, locus YLR268W, strain sec22, stronger effect = lower value 0.99 | S. cerevisiae deletion strains, locus YLR320W, strain mms22, stronger effect = lower value 0.961 | S. cerevisiae deletion strains, locus YLR330W, strain CHS5, stronger effect = lower value 1.01 | S. cerevisiae deletion strains, locus YLR342W, strain FKS1 (second series), stronger effect = lower value 1.01 | S. cerevisiae deletion strains, locus YLR342W, strain FKS1, stronger effect = lower value 0.963 | S. cerevisiae deletion strains, locus YLR357W, strain rsc2, stronger effect = lower value 0.945 | S. cerevisiae deletion strains, locus YLR370C, strain arc18, stronger effect = lower value 0.999 | S. cerevisiae deletion strains, locus YLR371W, strain rom2, stronger effect = lower value 0.983 | S. cerevisiae deletion strains, locus YLR384C, strain iki3, stronger effect = lower value 1.02 | S. cerevisiae deletion strains, locus YLR418C, strain cdc73, stronger effect = lower value 1 | S. cerevisiae deletion strains, locus YML016C, strain PPZ1, stronger effect = lower value 1.02 | S. cerevisiae deletion strains, locus YML032C, strain rad52, stronger effect = lower value 0.994 | S. cerevisiae deletion strains, locus YML120C, strain ndi1, stronger effect = lower value 1 | S. cerevisiae deletion strains, locus YML124C, strain tub3, stronger effect = lower value 0.994 | S. cerevisiae deletion strains, locus YMR058W, strain fet3, stronger effect = lower value 1.01 | S. cerevisiae deletion strains, locus YMR078C, strain ctf18, stronger effect = lower value 0.997 | S. cerevisiae deletion strains, locus YMR125W, strain sto1, stronger effect = lower value 1.01 | S. cerevisiae deletion strains, locus YMR129W, stronger effect = lower value 0.989 | S. cerevisiae deletion strains, locus YMR205C, strain PFK2, stronger effect = lower value 0.986 | S. cerevisiae deletion strains, locus YMR223W, strain ubp8, stronger effect = lower value 0.99 | S. cerevisiae deletion strains, locus YMR231W, strain pep5, stronger effect = lower value 0.994 | S. cerevisiae deletion strains, locus YMR307W, strain GAS1, stronger effect = lower value 1.01 | S. cerevisiae deletion strains, locus YNL067W, strain RPL9B, stronger effect = lower value 1.03 | S. cerevisiae deletion strains, locus YNL071W, strain lat1, stronger effect = lower value 1 | S. cerevisiae deletion strains, locus YNL128W, strain TEP1, stronger effect = lower value 1.02 | S. cerevisiae deletion strains, locus YNL153C, strain GIM3, stronger effect = lower value 1.04 | S. cerevisiae deletion strains, locus YNL183C, strain NPR1, stronger effect = lower value 0.935 | S. cerevisiae deletion strains, locus YNL209W, strain ssb2, stronger effect = lower value 1.01 | S. cerevisiae deletion strains, locus YNL233W, strain BNI4, stronger effect = lower value 1.03 | S. cerevisiae deletion strains, locus YNL248C, strain rpa49, stronger effect = lower value 0.994 | S. cerevisiae deletion strains, locus YNL250W, strain rad50, stronger effect = lower value 0.984 | S. cerevisiae deletion strains, locus YNL271C, strain bni1, stronger effect = lower value 0.983 | S. cerevisiae deletion strains, locus YNL298W, strain CLA4, stronger effect = lower value 0.981 | S. cerevisiae deletion strains, locus YNL307C, strain MCK1, stronger effect = lower value 0.993 | S. cerevisiae deletion strains, locus YNL322C, strain KRE1 (second series), stronger effect = lower value 0.974 | S. cerevisiae deletion strains, locus YNR049C, strain mso1, stronger effect = lower value 0.999 | S. cerevisiae deletion strains, locus YNR052C, strain pop2, stronger effect = lower value 0.987 | S. cerevisiae deletion strains, locus YOL006C, strain TOP1, stronger effect = lower value 1.09 | S. cerevisiae deletion strains, locus YOL012C, strain htz1 1.23 | S. cerevisiae deletion strains, locus YOL147C, strain pex11, stronger effect = lower value 0.99 | S. cerevisiae deletion strains, locus YOR001W, strain rrp6, stronger effect = lower value 1 | S. cerevisiae deletion strains, locus YOR061W, strain CKA2, stronger effect = lower value 1.02 | S. cerevisiae deletion strains, locus YOR069W, strain VPS5, stronger effect = lower value 1.01 | S. cerevisiae deletion strains, locus YOR070C, strain gyp1, stronger effect = lower value 1 | S. cerevisiae deletion strains, locus YOR080W, strain dia2, stronger effect = lower value 1 | S. cerevisiae deletion strains, locus YOR083W, strain WHI5, stronger effect = lower value 0.947 | S. cerevisiae deletion strains, locus YOR106W, strain vam3, stronger effect = lower value 1 | S. cerevisiae deletion strains, locus YOR136W, strain idh2, stronger effect = lower value 0.996 | S. cerevisiae deletion strains, locus YOR144C, strain elg1, stronger effect = lower value 0.992 | S. cerevisiae deletion strains, locus YOR184W, strain ser1, stronger effect = lower value 0.996 | S. cerevisiae deletion strains, locus YOR231W, strain MKK1, stronger effect = lower value 0.998 | S. cerevisiae deletion strains, locus YOR265W, strain rbl2, stronger effect = lower value 1 | S. cerevisiae deletion strains, locus YOR270C, strain vph1, stronger effect = lower value 1.05 | S. cerevisiae deletion strains, locus YOR290C, strain snf2, stronger effect = lower value 0.991 | S. cerevisiae deletion strains, locus YOR316C, strain cot1, stronger effect = lower value 0.985 | S. cerevisiae deletion strains, locus YPL051W, strain arl3, stronger effect = lower value 0.976 | S. cerevisiae deletion strains, locus YPL055C, strain LGE1, stronger effect = lower value 1.07 | S. cerevisiae deletion strains, locus YPL078C, strain atp4, stronger effect = lower value 0.994 | S. cerevisiae deletion strains, locus YPL106C, strain sse1, stronger effect = lower value 0.96 | S. cerevisiae deletion strains, locus YPL240C, strain hsp82, stronger effect = lower value 1 | S. cerevisiae deletion strains, locus YPL241C, strain CIN2, stronger effect = lower value 1.01 | S. cerevisiae deletion strains, locus YPL256C, strain CLN2, stronger effect = lower value 0.985 | S. cerevisiae deletion strains, locus YPR119W, strain clb2, stronger effect = lower value 0.997 | S. cerevisiae deletion strains, locus YPR141C, strain kar3, stronger effect = lower value 0.988 | S. cerevisiae deletion strains, locus YPR163C, strain tif3, stronger effect = lower value 0.99 | S. cerevisiae deletion strains, locus YPR167C, strain met16, stronger effect = lower value 0.992 | S. cerevisiae deletion strains, strain wtn01, stronger effect = lower value 0.986 | S. cerevisiae strains, strain wild type, stronger effect = lower value 1.01
